Data on 31 molecules can be found in PubChem BioAssay (Tox21).

Each structure is given as a SMILES string. Results filed as inconclusive are left out. The source made the active and inactive calls. Calls come from the whole dose curve; as a rule, active = well fitted curve in the direction sought with a large enough effect in the repeat runs; inconclusive = weak or mixed curves; inactive = no such curve, though single readings can be large; an effect the other way counts as inactive or inconclusive.

For test [1], the target named is Cytochrome P450 2D6 (Homo sapiens) (UniProt P10635). As to the kind of experiment: Cytochrome P450 Family 2 Subfamily D Member 6 (CYP2D6) small molecule antagonists: luciferase reporter qHTS assay (AID 1671196). Note: nearly all actives have a fitted effect of over 50% in size. The conditions noted are these: P450-Glo CYP2D6 enzyme assay, luciferin luminescence, 1 h; series mostly up to 115 µM. An outline of the steps:
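Each well received CYP2D6 with its proluciferin substrate and chemical, sat 10 min, then got NADPH regeneration solution for 1 h at room temperature. Luminescence in RLU served as the activity measure.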
(In general: Reporter assays use an easily measured gene product as a stand-in for the process of interest.)

Test [2] addresses Cytochrome P450 2C19 (Homo sapiens) (UniProt P33261). As to the kind of experiment: Cytochrome P450 Family 2 Subfamily C Member 19 (CYP2C19) small molecule antagonists: luciferase reporter qHTS assay (AID 1671197). Note: nearly all actives have a fitted effect of over 65% in size. Particulars: P450-Glo CYP2C19 enzyme, luciferin luminescence, 1 h; series mostly up to 115 µM. The procedure, abridged:
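Relative luminescence units recorded 20 min after the detection reagent stopped a 1 h, 37C CYP2C19 reaction on proluciferin substrate, which was started by NADPH regeneration following 10 min room-temperature compound preincubation; ketoconazole positive control.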

For test [3], the target named is Cytochrome P450 2C9 (Homo sapiens) (UniProt P11712). As to the kind of experiment: Cytochrome P450 Family 2 Subfamily C Member 9 (CYP2C9) small molecule antagonists: luciferase reporter qHTS assay (AID 1671198). Note: nearly all actives have a fitted effect of over 50% in size. The conditions noted are these: P450-Glo CYP2C9 enzyme assay, luciferin luminescence; series mostly up to 115 µM. The procedure, abridged:
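P450-Glo proluciferin substrate with CYP2C9 enzyme; 10 min RT preincubation, then NADPH regeneration 1 h at 37C; luciferin detection reagent 20 min RT, luminescence in relative luminescence units.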

Test [4] deals with Voltage-gated inwardly rectifying potassium channel KCNH2 (Homo sapiens) (UniProt Q12809). As to the kind of experiment: Human Ether-a-go-go-Related Gene (hERG) channel small molecule antagonists: fluorescence cell-based qHTS assay (AID 1671200). Note: nearly all actives have a fitted effect of over 50% in size. The conditions noted are these: hERG-U2OS cells, FluxOR thallium flux fluorescence; series mostly up to 76.8 µM. An outline of the steps: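 U2OS cells expressing the channel were plated at 1000 cells/well, incubated overnight at 37 C, then loaded with FluxOR II thallium-sensitive dye for 1 h at room temperature in the dark, with a further 10 min at room temperature before stimulation.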
On the technique in general: hERG is a cardiac potassium channel; its block is linked to QT prolongation.

For test [5], the target named is Cytochrome P450 3A4 (Homo sapiens) (UniProt P08684). In words: Cytochrome P450 Family 3 Subfamily A Member 4 (CYP3A4) small molecule antagonists: luciferase reporter qHTS assay (AID 1671201). Note: nearly all actives have a fitted effect of over 50% in size. The conditions noted are these: P450-Glo CYP3A4 enzyme, luciferin luminescence, 1 h; series mostly up to 115 µM. An outline of the steps:
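P450-Glo CYP3A4 system with proluciferin substrate; compounds preincubated 10 min RT with enzyme-substrate mix, then NADPH regeneration added for 1 h RT. Detection reagent 20 min, luminescence read as relative luminescence units.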

The target in test [6] is Cytochrome P450 1A2 (Homo sapiens) (UniProt P05177). In words: Cytochrome P450 Family 1 Subfamily A Member 2 (CYP1A2) small molecule antagonists: luciferase reporter qHTS assay (AID 1671199). Note: nearly all actives have a fitted effect of over 50% in size. The conditions noted are these: P450-Glo CYP1A2 enzyme, luciferin luminescence, 1 h; series mostly up to 115 µM. The procedure, abridged: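 Enzymatic CYP1A2 assay, human, luminescent: 10 min compound–enzyme–substrate preincubation, 1 h NADPH-dependent turnover, 20 min detection step, room temperature throughout. Reduced light indicates lower CYP1A2 activity.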
Potency is the fitted concentration of half-maximal effect.

Sequence of Cytochrome P450 2C19 (Homo sapiens) (P33261 whole entry, looked up): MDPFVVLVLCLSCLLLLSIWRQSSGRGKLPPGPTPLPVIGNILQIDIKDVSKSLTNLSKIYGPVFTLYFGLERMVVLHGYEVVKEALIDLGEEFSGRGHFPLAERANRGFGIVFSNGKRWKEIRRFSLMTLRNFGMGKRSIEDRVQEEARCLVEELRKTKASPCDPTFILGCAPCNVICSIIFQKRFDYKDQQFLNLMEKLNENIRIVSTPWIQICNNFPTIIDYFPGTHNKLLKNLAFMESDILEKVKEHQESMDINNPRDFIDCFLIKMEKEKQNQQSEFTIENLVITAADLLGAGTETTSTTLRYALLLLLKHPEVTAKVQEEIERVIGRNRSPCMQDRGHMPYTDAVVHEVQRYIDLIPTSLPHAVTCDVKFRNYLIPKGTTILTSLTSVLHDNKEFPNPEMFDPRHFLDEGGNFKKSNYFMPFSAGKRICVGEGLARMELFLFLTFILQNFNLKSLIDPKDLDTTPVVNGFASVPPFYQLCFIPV
Sequence of Cytochrome P450 2D6 (Homo sapiens) (P10635 whole entry, looked up): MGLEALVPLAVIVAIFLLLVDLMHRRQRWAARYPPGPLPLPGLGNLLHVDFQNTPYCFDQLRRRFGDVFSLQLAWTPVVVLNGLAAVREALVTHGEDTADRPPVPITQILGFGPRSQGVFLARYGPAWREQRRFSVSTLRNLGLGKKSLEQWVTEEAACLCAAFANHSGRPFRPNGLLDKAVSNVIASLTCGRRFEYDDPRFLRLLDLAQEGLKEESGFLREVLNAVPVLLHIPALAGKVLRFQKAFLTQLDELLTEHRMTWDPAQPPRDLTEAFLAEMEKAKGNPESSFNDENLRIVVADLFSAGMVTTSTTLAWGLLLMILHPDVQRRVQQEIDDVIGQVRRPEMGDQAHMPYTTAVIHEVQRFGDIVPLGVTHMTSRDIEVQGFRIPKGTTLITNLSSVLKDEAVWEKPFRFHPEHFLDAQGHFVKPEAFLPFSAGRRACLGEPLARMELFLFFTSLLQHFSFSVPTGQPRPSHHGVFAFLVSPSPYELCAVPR
Sequence of Cytochrome P450 3A4 (Homo sapiens) (P08684 whole entry, looked up): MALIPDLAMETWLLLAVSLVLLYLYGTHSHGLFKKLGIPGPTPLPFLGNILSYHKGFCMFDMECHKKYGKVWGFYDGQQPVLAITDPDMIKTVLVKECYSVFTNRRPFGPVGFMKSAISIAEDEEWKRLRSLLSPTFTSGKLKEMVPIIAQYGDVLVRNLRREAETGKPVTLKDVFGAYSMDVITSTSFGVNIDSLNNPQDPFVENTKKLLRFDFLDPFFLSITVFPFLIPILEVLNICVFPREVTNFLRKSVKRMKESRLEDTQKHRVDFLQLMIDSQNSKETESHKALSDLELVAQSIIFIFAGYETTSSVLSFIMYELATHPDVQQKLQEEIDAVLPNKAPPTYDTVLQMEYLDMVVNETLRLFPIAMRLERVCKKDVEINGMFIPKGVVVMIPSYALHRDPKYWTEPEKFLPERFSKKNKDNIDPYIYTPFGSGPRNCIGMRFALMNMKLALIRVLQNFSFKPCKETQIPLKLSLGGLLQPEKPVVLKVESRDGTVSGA
Sequence of Cytochrome P450 2C9 (Homo sapiens) (P11712 whole entry, looked up): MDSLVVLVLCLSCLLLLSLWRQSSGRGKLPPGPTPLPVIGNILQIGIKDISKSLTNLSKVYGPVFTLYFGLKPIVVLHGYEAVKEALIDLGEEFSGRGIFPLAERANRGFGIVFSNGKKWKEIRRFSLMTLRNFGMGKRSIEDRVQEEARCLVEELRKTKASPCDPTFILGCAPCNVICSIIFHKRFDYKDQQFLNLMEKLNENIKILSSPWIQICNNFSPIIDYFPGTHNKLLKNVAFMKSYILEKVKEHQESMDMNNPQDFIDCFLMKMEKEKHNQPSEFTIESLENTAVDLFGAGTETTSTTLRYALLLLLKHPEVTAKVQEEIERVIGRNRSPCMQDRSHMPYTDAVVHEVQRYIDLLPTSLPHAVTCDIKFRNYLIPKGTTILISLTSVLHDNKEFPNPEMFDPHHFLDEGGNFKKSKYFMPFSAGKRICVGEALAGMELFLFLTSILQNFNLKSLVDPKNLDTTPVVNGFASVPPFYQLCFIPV
Sequence of Cytochrome P450 1A2 (Homo sapiens) (P05177 whole entry, looked up): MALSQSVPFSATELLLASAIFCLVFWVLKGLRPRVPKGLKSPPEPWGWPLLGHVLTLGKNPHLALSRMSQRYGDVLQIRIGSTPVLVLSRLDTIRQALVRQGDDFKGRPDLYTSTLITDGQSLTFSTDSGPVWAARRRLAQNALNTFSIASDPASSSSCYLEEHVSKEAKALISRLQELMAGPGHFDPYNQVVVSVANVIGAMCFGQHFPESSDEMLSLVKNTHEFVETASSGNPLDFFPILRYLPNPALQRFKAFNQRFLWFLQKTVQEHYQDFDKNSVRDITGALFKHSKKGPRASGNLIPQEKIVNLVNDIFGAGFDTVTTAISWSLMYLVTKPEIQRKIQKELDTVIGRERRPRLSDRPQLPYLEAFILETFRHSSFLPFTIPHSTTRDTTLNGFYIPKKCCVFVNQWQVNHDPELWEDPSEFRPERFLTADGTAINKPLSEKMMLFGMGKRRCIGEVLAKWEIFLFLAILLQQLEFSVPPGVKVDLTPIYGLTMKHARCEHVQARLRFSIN
Sequence of Voltage-gated inwardly rectifying potassium channel KCNH2 (Homo sapiens) (Q12809 whole entry, looked up): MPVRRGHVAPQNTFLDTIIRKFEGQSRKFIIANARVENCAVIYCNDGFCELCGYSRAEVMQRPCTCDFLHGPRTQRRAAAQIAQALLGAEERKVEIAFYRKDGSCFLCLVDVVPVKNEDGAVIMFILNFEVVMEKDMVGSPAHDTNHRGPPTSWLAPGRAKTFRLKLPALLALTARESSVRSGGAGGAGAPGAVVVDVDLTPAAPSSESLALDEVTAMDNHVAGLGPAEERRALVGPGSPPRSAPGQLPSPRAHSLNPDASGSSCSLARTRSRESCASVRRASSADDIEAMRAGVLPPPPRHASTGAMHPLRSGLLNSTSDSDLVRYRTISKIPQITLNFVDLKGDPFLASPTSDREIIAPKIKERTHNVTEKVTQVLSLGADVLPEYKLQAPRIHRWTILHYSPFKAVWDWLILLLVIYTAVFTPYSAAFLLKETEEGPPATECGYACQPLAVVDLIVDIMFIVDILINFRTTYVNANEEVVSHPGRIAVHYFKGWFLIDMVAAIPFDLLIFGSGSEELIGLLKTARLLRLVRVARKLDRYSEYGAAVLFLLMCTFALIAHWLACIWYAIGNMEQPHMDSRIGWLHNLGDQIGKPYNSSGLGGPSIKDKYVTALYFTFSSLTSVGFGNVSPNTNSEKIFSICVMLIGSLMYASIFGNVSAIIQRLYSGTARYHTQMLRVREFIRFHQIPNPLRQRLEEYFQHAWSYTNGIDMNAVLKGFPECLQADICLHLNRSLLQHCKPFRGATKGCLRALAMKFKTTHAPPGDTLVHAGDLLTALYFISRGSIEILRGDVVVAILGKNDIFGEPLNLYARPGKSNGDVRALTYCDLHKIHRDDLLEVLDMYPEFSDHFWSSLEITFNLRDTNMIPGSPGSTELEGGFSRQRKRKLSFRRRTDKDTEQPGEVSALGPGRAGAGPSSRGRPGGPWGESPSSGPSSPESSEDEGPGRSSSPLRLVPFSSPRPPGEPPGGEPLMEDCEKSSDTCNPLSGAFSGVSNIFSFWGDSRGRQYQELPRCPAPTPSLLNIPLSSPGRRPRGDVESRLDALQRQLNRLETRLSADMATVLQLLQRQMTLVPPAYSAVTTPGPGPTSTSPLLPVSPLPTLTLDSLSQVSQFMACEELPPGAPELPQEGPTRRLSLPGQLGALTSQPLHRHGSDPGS

On to `C=CC(C)CCC=C(C)C` (configuration not stated), for which the Potency result in test [1], in test [2], in test [3], in test [4] and in test [5] was “inactive” each time.
For `Cc1cc(C)c(C)c(O)c1`, the Potency entry in test [1], in test [2], in test [3], in test [4] and in test [5] was “inactive” each time.
As to `O=C(c1ccco1)N1CCNCC1`, the Potency result in test [1], in test [2], in test [3] and in test [4] was “inactive” each time.
Turning to `CC(C)NC(=O)c1ccccc1N`, the Potency entry in test [1], in test [2], in test [3] and in test [4] was “inactive” throughout.
For `NC(=O)c1ccccc1`, the Potency entry in test [1], in test [2], in test [3], in test [4] and in test [5] was “inactive” in each case.
Take `Cc1ccc(NC=O)c(C)c1`: the Potency entry in test [1], in test [2], in test [3] and in test [4] was “inactive” in each case.
As for `CCCCCCCCS`, the Potency entry in test [1], in test [2], in test [3] and in test [4] was “inactive” throughout.
As for `CCCCCCCCOCCCN`, the Potency in test [1] was 6.33 µM (active); in test [2], 2 µM (active); in test [3] it was 28.3 µM (active); in test [4], 43.6 µM (active).
The corresponding values for `CCOC(OCC)OCC` are “inactive”, “inactive”, “inactive” and “inactive”.
For `CC1(C)CC(=O)CC(C)(C)N1`, the Potency result in test [1], in test [2], in test [3], in test [4] and in test [5] was “inactive” each time.
On to `NCCOCCOCCN`, for which the Potency in test [1] is 25.2 µM (active). Moreover, the Potency result in test [2], in test [3] and in test [4] was “inactive” in each case.
`CC(C)C/C=C(\C=O)c1ccccc1`: the Potency entry in test [1] is “inactive”. Moreover, the Potency was 17.8 µM (active) in test [2], 35.6 µM (active) in test [3], 39.9 µM (active) in test [6] and 35.6 µM (active) in test [5].
On to `O=C(O)c1ccccc1[N+](=O)[O-]`, for which the Potency entry in test [1], in test [2], in test [3], in test [4] and in test [5] was “inactive” throughout.
Consider `Cc1ccc(Cl)c(OCC(O)CNC(C)(C)C)c1` (configuration not stated), for which the Potency in test [1] is 1.1 µM (active). Moreover, the Potency result in test [2], in test [3], in test [6] and in test [5] was “inactive” throughout.
On to `COc1ccc(CN(CCN(C)C)c2ncccn2)cc1`, for which the Potency in test [1] is 0.692 µM (active); in test [2] it was 21.9 µM (active). For the same molecule, the Potency entry in test [3], in test [4] and in test [5] was “inactive” in each case.
Take `Cc1ccc2c(Cl)cc(Cl)c(O)c2n1`: the Potency result in test [1], in test [2], in test [3] and in test [4] was “inactive” throughout.
On to `Oc1ccc(Oc2ccccc2)cc1`, for which the Potency in test [1], in test [2] and in test [3] was 26.8 µM (active) each time. The Potency entry in test [4] is “inactive”.
`CCCCCO`: the Potency entry in test [1], in test [2], in test [3], in test [4] and in test [5] was “inactive” throughout.
Take `CC(C)CCCCCOC(=O)CS`: the Potency in test [1] is 25.2 µM (active); in test [3], 71 µM (active). For the same molecule, the Potency result in test [2] and in test [4] was “inactive” each time.
For `O=C(OCCCCCOC(=O)c1ccccc1)c1ccccc1`, the Potency entry in test [1], in test [4] and in test [5] was “inactive” in each case. Moreover, the results for the Potency in test [2] and in test [3] were 56.4 µM (active) and 11.2 µM (active), respectively.
On to `O=C(O)c1cc(C(=O)O)cc([N+](=O)[O-])c1`, for which the Potency result in test [1], in test [2], in test [3] and in test [4] was “inactive” each time.
As for `Cc1nc(C)c(C)nc1C`, the Potency result in test [1], in test [2], in test [3], in test [4] and in test [5] was “inactive” each time.
As for `C=C[Si]1(C)O[Si](C)(C=C)O[Si](C)(C=C)O[Si](C)(C=C)O1` (configuration not stated), the Potency entry in test [1], in test [3] and in test [4] was “inactive” each time. The Potency in test [2] is 63.3 µM (active).
As to `CCCCCC1CCC(=O)O1` (configuration not stated), the Potency entry in test [1], in test [2], in test [4] and in test [5] was “inactive” throughout. Further, the Potency in test [3] was 89.4 µM (active).
Regarding `OCCOc1cccc(OCCO)c1`, the Potency result in test [1], in test [2], in test [3] and in test [4] was “inactive” throughout.
With `CCOC(=O)CC(O)(CC(=O)OCC)C(=O)OCC`, the Potency entry in test [1] and in test [4] was “inactive” each time. Further, the Potency was 35.6 µM (active) in test [2] and 8.94 µM (active) in test [3].
Regarding `O=C(O)c1c2ccccc2cc2ccccc12`, the Potency result in test [1], in test [2], in test [4] and in test [5] was “inactive” throughout. Also, the Potency in test [3] is 31.6 µM (active).
In the case of `CC(=O)OCC(=O)[C@@]1(O)CC[C@H]2[C@@H]3CCC4=CC(=O)C=C[C@]4(C)[C@@]3(F)[C@@H](O)C[C@@]21C`, the Potency entry in test [1], in test [2], in test [6] and in test [4] was “inactive” in each case.
In the case of `CCC1=C(C)CN(C(=O)NCCc2ccc(S(=O)(=O)NC(=O)NC3CCC(C)CC3)cc2)C1=O` (configuration not stated), the Potency entry in test [1], in test [2], in test [6] and in test [4] was “inactive” each time.
Consider `C=C(C)C(=O)OCCCCCCCCCCOC(=O)C(=C)C`, for which the Potency in test [1] was 35.6 µM (active); in test [6] it was 44.8 µM (active). Also, the Potency result in test [2] and in test [5] was “inactive” throughout.
With `CCCc1ccc(OC)cc1`, the Potency entry in test [1], in test [4] and in test [5] was “inactive” in each case. Besides, the Potency in test [2] is 63.7 µM (active).
